Assay results from the supplement of paper PMC13380429.

Tested on: Vero E6 infected with SARS-CoV-2
Assay: inhibition of SARS-CoV-2 cytopathic effect; higher = more antiviral protection, active = above 15
Conditions: 48 h

Measured: inhibition of SARS-CoV-2 cytopathic effect

CCCCCN(C)CCC(O)(P(=O)(O)O)P(=O)(O)O [ibandronate]
inactive: 1 nM 0.68% | 8.33 nM 1.34% | 100 nM 0.79% | 833.33 nM -3.03% | 10000 nM -2.11%

O=C(NC1CCOCC1)c1ccc(-c2cc(-c3c[nH]nc3-c3ccccn3)ccn2)cc1
inactive: 1 nM 1% | 8.33 nM 0.61% | 100 nM 0.23% | 833.33 nM 4.34% | 10000 nM 3.89%

COc1ccc([C@@H]2CC(=O)c3c(O)cc(O[C@@H]4O[C@H](CO)[C@@H](O)[C@H](O)[C@H]4O[C@@H]4O[C@@H](C)[C@H](O)[C@@H](O)[C@H]4O)cc3O2)cc1O [neohesperidin]
inactive: 1 nM -2.2% | 8.33 nM 0.62% | 100 nM 2.24% | 833.33 nM -0.64% | 10000 nM -3.03%

COc1cc(NC(=O)c2ccc(-c3ccc(Cl)cc3)o2)cc(OC)c1
inactive: 1 nM 1.92% | 8.33 nM 0.3% | 100 nM 0.76% | 833.33 nM 0.19% | 10000 nM 0.71%

CN[C@@H]1[C@H](O[C@H]2[C@H](O[C@H]3[C@H](O)[C@@H](O)[C@H](NC(=N)N)[C@@H](O)[C@@H]3NC(=N)N)O[C@@H](C)[C@]2(O)CO)O[C@@H](CO)[C@H](O)[C@H]1O [dihydrostreptomycin]
inactive: 1 nM 0.2% | 8.33 nM -0.04% | 100 nM -0.21% | 833.33 nM 0.85% | 10000 nM -0.41%

CCCc1nc2c(C)cc(-c3nc4ccccc4n3C)cc2n1Cc1ccc(-c2ccccc2C(=O)O)cc1 [telmisartan]
inactive: 1 nM -1.56% | 8.33 nM -2.17% | 100 nM -4.81% | 833.33 nM 2.3% | 10000 nM 1.33%

CC(C)(NS(=O)(=O)c1ccc(Oc2ccc(F)cc2)cc1)C(=O)NO
inactive: 1 nM 3.55% | 8.33 nM 0.75% | 100 nM 2.56% | 833.33 nM 0.48% | 10000 nM -0.6%

Cc1ncc(CO)c(C=O)c1O [pyridoxal]
inactive: 1 nM 4.33% | 8.33 nM 2.21% | 100 nM 0.26% | 833.33 nM -1.64% | 10000 nM 1.19%

COc1ccc(C(=O)NCc2cccnc2)cc1C(=O)NCc1cccnc1 [picotamide]
inactive: 1 nM -0.44% | 8.33 nM 2.62% | 100 nM 0.96% | 833.33 nM 0.22% | 10000 nM -1.62%

CCc1nc2ccc(Cl)cn2c1C(=O)NCc1ccc(N2CCC(c3ccc(OC(F)(F)F)cc3)CC2)cc1
inactive: 1 nM 0.5% | 8.33 nM 1.98% | 100 nM -0.55% | 833.33 nM 0.62% | 10000 nM -1.65%

N[C@H](Cc1ccccc1)C(=O)O [D-phenylalanine]
inactive: 1 nM 2.99% | 8.33 nM -0.14% | 100 nM 2.52% | 833.33 nM 0.27% | 10000 nM 0.05%

O=c1c(O)c(-c2ccc(O)c(O)c2)oc2cc(O)ccc12 [fisetin]
inactive: 1 nM 0.55% | 8.33 nM -1.12% | 100 nM 0.7% | 833.33 nM -0.95% | 10000 nM -1.68%

COc1ccc(NC(=O)c2ccc(-c3ccc(-c4noc(C)n4)cc3C)cc2)cc1OCCN(C)C
inactive: 1 nM -0.44% | 8.33 nM -0.62% | 100 nM -0.42% | 833.33 nM -0.17% | 10000 nM 5.11%

Oc1ccc([C@@H]2Oc3ccc(O)cc3[C@@H]3CCC[C@@H]32)cc1 [erteberel]
inactive: 1 nM -2.79% | 8.33 nM 0.52% | 100 nM -1.51% | 833.33 nM -4.66% | 10000 nM 2.31%

CC(=O)c1c(O)cc(C)oc1=O [dehydroacetic-acid]
inactive: 1 nM 2.87% | 8.33 nM 3.44% | 100 nM 2.94% | 833.33 nM 2.97% | 10000 nM 3.07%

N#Cc1cc(-c2n[nH]c(-c3ccncc3)n2)ccn1 [topiroxostat]
inactive: 1 nM 0.4% | 8.33 nM 0.34% | 100 nM 3.87% | 833.33 nM -0.47% | 10000 nM 0.11%

O=C(N[C@H]1CCN(C(=O)c2cc(C(F)(F)F)cc(C(F)(F)F)c2)[C@H](Cc2ccc(Cl)cc2)C1)c1ccnc2ccccc12
inactive: 1 nM -1.66% | 8.33 nM -1.32% | 100 nM 1.01% | 833.33 nM 2.87% | 10000 nM 0.89%

COc1ccc(C(=O)c2c(C)n(CCN3CCOCC3)c3ccccc23)cc1 [pravadoline]
inactive: 1 nM 3.43% | 8.33 nM 2.8% | 100 nM -0.1% | 833.33 nM -1.26% | 10000 nM -0.15%
